# Screens (PubChem)
# Cycloheximide cs – counter-screen hit for Shiga toxin inhibitors, cycloheximide; AID 2314; cell reporter, cycloheximide protein synthesis inhibition counterscreen; max response, %; 300,000 tested, 12% active; in the data active = max response mostly above about 13%, no sharp cut-off; inactive = mostly below about 14%; also: read at 38.3 µM for the half of the compounds with a filed dose; 0% is about no effect
# LmPK inhibitor – blocks Leishmania mexicana pyruvate kinase activity; Q27686; AID 1721; Potency, µM (doses to about 57.5 µM), without a hit: top-dose activity change, negative = inhibition, usual class: inhibitors; 290,000 tested, 0.37% active; purified LmPK, Kinase-Glo ATP luminescence, 1 h; also: potency is read from the fitted curve at half-maximal effect; % is scaled to controls: 0 for no effect and ±100 for the full control effect
# Target sequence (Q27686 whole entry, looked up): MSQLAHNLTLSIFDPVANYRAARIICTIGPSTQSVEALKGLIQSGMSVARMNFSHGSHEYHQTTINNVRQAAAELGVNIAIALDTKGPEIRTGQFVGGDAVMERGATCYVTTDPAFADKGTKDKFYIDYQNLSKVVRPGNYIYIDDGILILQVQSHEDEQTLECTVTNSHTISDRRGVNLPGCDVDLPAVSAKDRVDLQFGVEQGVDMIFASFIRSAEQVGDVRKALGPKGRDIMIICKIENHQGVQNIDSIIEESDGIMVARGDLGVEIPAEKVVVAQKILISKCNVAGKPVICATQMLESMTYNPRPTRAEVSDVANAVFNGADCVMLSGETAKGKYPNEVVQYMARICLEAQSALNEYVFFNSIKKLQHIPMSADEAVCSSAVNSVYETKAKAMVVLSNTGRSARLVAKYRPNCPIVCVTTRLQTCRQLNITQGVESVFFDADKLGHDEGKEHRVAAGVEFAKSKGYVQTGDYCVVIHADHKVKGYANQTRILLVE
#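 Screened at intermediate enzyme activity to detect both inhibitors and activators: LmPK at 0.1 nM, with a 0.5 nM enzyme column as activation reference. PEP 0.5 mM, ADP 0.1 mM; ATP detected by luminescence after 1 h.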
# FBPA Giardia inh – Giardia lamblia aldolase inhibition. Potency, µM (titrated, usually from 59.6 µM), for inactives: top-dose activity, negative = inhibition, usual class: inhibitors. purified Giardia FBPA. A8B2U2. 290,000 tested, 0.71% active; also: potency is read from the fitted curve at half-maximal effect; % is scaled to controls: 0 for no effect and ±100 for the full control effect; nearly all actives have a fitted effect of over 55% in size
#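 40 nM FBPA preincubated 10 min at RT with compound (up to 57.5 uM final), then substrate plus GAPDH/TPI/NAD/arsenate coupling and diaphorase/resazurin added. Fluorescence read after 20 min at RT, 525/598 nm.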
# TbPYK inhibitor – T. brucei pyruvate kinase inhibition; Q57TT1; TbPYK enzyme, Kinase-Glo Plus ATP luminescence, 45 min; Potency, µM (top dose mostly 76.8 µM), for the others: at the top dose activity, negative = inhibition, hits mostly inhibitors; 410,000 tested, 0.12% active; also: potency is read from the fitted curve at half-maximal effect; % is scaled to controls: 0 for no effect and ±100 for the full control effect; nearly all actives have a fitted effect of over 50% in size
#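 TbPYK + substrate in 50 mM TEA pH 7.2, 100 mM KCl, 10 mM MgCl2, 0.05% BSA, 0.01% Tween-20; cpd pinned; ADP 130 uM final; 45 min RT; Kinase-Glo Plus 10 min; luminescence endpoint.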
# RE007 growth inh – less growth of the S. pombe RE007 Vpr strain | S. pombe RE007 Vpr strain, BacTiter-Glo ATP luminescence, 24 h | Potency, µM (highest dose often 92.2 µM), for the others: at the highest dose activity change, negative = less growth, most hits filed as inhibitors | 360,000 tested, 0.21% active | AID 651644; active = well fitted falling curve with a large enough effect; inconclusive = small, poorly fitted or top-dose-only effect; inactive = no such curve, though single readings can be large or run the other way; also: potency is read from the fitted curve at half-maximal effect; % is scaled to controls: 0 for no effect and ±100 for the full control effect; nearly all actives have a fitted effect of over 50% in size
#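 Fission yeast RE007 carrying one integrated HIV-1 vpr copy, seeded at OD 0.01 in PMG+AL medium with 23 nL pinned compound. Grown 24 h at 30 degrees; viability read by BacTiter-Glo luminescence after 5 min.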
# Shiga toxin inh – blocks Shiga toxin action in Vero cells; Vero cells, Shiga toxin protein synthesis inhibition reporter; inhibition, % at 38.7 µM; 290,000 tested, 9.2% active; in the data active = inhibition mostly above about 28%, no sharp cut-off; inactive = mostly below about 43%; also: 0% is about no effect
# Active calls of the source: *; u = inconclusive; x = not tested or not shown; [ ] = remark or other dose. The entries come from a sample that favours hits as a whole. Unless noted, calls follow the shape of the dose curve; as a rule, active = well fitted curve in the direction sought with a large enough effect; inconclusive = small, poorly fitted or top-dose-only effect, or another doubt; inactive = no such curve, though single readings can be large; an effect the other way counts as inactive or inconclusive.
SMILES,Cycloheximide cs,LmPK inhibitor,FBPA Giardia inh,TbPYK inhibitor,RE007 growth inh,Shiga toxin inh
CCOc1ccc(NC(=O)COc2ccc3c(c2)CCC3)cc1OC,x,x,x,2%,-13%,x
CCOC(=O)c1cnc2c(ccc3ccccc32)c1Nc1ccc(OCC)cc1,x,x,x,-8%,x,x
Cc1ccccc1CN1C(=O)c2ccccc2Sc2ccc(C(=O)NCc3ccccc3)cc21,x,x,x,0%,x,x
OCCSc1nnc(Nc2ccccc2)s1,38*,-17%,0%,-4%,-13%,87*
Cc1ccc(-c2nnc(Sc3nc4ccccc4o3)c3ccccc23)cc1,-4,0%,1%,-1%,-3%,-17
CCc1cc(CNC(=O)c2cccc(OC3CCN(S(C)(=O)=O)CC3)c2)on1,x,x,x,6%,-18%,x
COCCc1nn2c(=O)cc(COC(=O)c3ccc(C(C)(C)C)cc3)nc2s1,x,x,x,-2%,x,x
CCC(C)c1ccc(NC(=O)CSc2nncn2N)cc1 (stereo not given),26,6%,1%,0%,-11%,35
Cc1occc1C(=O)Nc1cccc(C(=O)O)c1,20*,2%,4%,-8%,9%,34
COc1cn(-c2ccccc2)nc1C(=O)Nc1ccccc1,47*,-1%,-1%,4%,u,82*
CSCC[C@H](NC(=O)[C@H](Cc1ccccc1)NC(=O)[C@H](Cc1cnc[nH]1)NC(=O)CNC(=O)[C@@H](NC(=O)[C@H](C)NC(=O)[C@H](Cc1c[nH]c2ccccc12)NC(=O)[C@H](CCC(N)=O)NC(=O)[C@@H]1CCCN1C(=O)[C@@H](NC(=O)[C@@H]1CCC(=O)N1)C(C)C)C(C)C)C(N)=O,-7,x,-1%,x,x,-5
Cc1cccc(Oc2coc3cc(OC(=O)c4cc5ccccc5oc4=O)ccc3c2=O)c1,40*,-1%,11%,-8%,11%,38
O=C(Nc1ccc2c(c1)OCCO2)c1cc2sccc2n1Cc1ccc(F)cc1,31*,0%,-15%,-9%,12%,65*
COc1ccc(/C=C/C2=CC(C)(C)NC(=S)N2)cc1OC,-3,-1%[11.5 µM],4%,-3%,3%,-3
Cc1cc(C)c2nc(NC(=O)[C@@H](NC(=O)c3cccc(S(=O)(=O)N4CCOCC4)c3)C(C)C)sc2c1,32*,2%,1%,1%,-20%,64*
COc1ccc(/C=N/NC(=O)c2ccc(COc3cccc4cccnc34)cc2)cc1O,13*,1%,4%,-1%,5%,32*
NS(=O)(=O)c1ccc(-c2ccc(/C=N/NC(=O)c3ccc([N+](=O)[O-])cc3)o2)cc1,-3,3%,-6%,2%,16%,-7
O=C(Nc1sc2c(c1C(=O)O)CCCC2)c1ccc(Cl)cc1,19*,0%,u,1%,u,29
COc1ccc(CC(=O)Nc2nc(C)cs2)cc1,20*,1%,0%,3%,0%,29
Cc1cc(C)n(-c2ccc(C(=O)Nc3nnc(C)s3)cc2)n1,6,-1%,3%,-5%,-23%,-2
CCN(CC)C(=O)c1cccnc1,x,x,x,-5%,x,x
CCOC(=O)c1c(SCC(=O)Nc2nccs2)nc(C)c(C)c1C,26*,-5%,x,-10%,-4%,36*
CN(C(=O)c1ccoc1)c1ccc2ccccc2c1,-3,-9%,x,-9%,33%,-10
CCOCC(=O)Nc1nc2ccc(OCC)cc2s1,52*,u,-1%,-8%,-1%,112*
Cc1cccc(NC(=O)C(=O)C2C(=O)Nc3ccccc32)c1 (stereo not given),9,-3%,-2%,-2%,-27%,50
Cc1ccc(C(=O)n2c(-c3ccccc3)cnc2SCC(=O)Nc2ccccc2)cc1,15*,2%,4%,-5%,0%,-3
Cc1ccc(NC(=O)c2cccc3ccccc23)cc1,33*,1%,-1%,5%,-19%,173*
CCOc1ccc(C(=O)N[C@H](C(=O)O)C(C)C)cc1,-1,-1%,3%,1%,-1%,19
CCOc1ccc(NC(=S)Nc2cc(-c3ccccc3)[nH]n2)cc1,13,2%,-2%,2%,14%,4
Brc1ccccc1-n1ncc2c1ncn1nc(Cc3ccccc3)nc21,x,x,x,2%,x,x
